Measurements from the supplement of paper PMC7411054.
Structures can show the parent of a compound that is named as a salt.

system: HepG2-ACTB-RAB5A; assay: lowest phenotypically active concentration; higher = less potent; conditions: treatment time: 24 h
Summary of the method: (§1)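 After 24 h at 0.3, 1, 3 or 9 µM, with four wells per treatment, fifteen gene-edited A549, HepG2 and WPMY1 reporter lines carrying BFP, GFP and RFP/FusionRed were imaged live. Each well's live-cell features were expressed relative to solvent control wells. Deviation required ≥3 of 4 wells past the 95th percentile of control Euclidean distances, and reproducibility a median replicate Pearson correlation over the 95th percentile of non-replicates. Phenotypic activity rested on both.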

Row | SMILES | lowest phenotypically active concentration [µM]
1 | C[C@@]1(CO)[C@H](O)CC[C@@]2(C)[C@H]1CC[C@H]1C[C@@H]3C[C@@]12CC[C@]3(O)CO [Aphidicolin] | ≤ 0.3
2 | COC(=O)[C@@]1(O)C[C@H]2O[C@]1(C)n1c3ccccc3c3c4c(c5c6ccccc6n2c5c31)C(=O)NC4 | ≤ 0.3
3 | COc1ccc(N(C(=O)Oc2c(C)cccc2C)c2ccnc(Nc3ccc(N4CCN(C)CC4)cc3)n2)c(OC)c1 | ≤ 0.3
4 | CC[C@@H]1C=CC=CC[C@H](C)[C@@H](O)[C@](C)(O)C(=O)[C@H](C)[C@@H](O)[C@H](C)C(=O)[C@H](C)[C@@H](O)[C@H](C)C=CC(=O)O[C@H]2[C@@H](C)[C@@H](CC1)O[C@@]1(CC[C@@H](C)[C@@H](C[C@H](C)O)O1)[C@@H]2C [Oligomycin A] | ≤ 0.3
5 | CC(C)[C@@]1(NC(=O)[C@@H]2C[C@@H]3c4cccc5[nH]cc(c45)C[C@H]3N(C)C2)O[C@@]2(O)[C@@H]3CCCN3C(=O)[C@H](Cc3ccccc3)N2C1=O [Dihydroergocristine mesylate] | 3
6 | O=c1[nH]c2ccccc2n1C1CCN(CCCC(c2ccc(F)cc2)c2ccc(F)cc2)CC1 [pimozide] | 3
7 | C[C@]12CC[C@H]3[C@@H](CC[C@]4(O)C[C@@H](O)CC[C@]34C=O)[C@@]1(O)CC[C@@H]2C1=CC(=O)OC1 [Strophanthidin] | ≤ 0.3
8 | C=C1[C@@H](O)C2C=CC[C@H](C)C(=O)[C@](C)(O)C=C[C@@H](OC(C)=O)[C@]23C(=O)N[C@H](Cc2ccccc2)[C@@H]3[C@@H]1C (some centres not stated) [Cytochalasin D] | ≤ 0.3
9 | COc1ccc(C[C@H]2NC[C@H](O)[C@H]2OC(C)=O)cc1 [Anisomycin] | ≤ 0.3
10 | C[C@@H]1CC[C@H]2[C@@H](C)C(=O)O[C@@H]3O[C@@]4(C)CC[C@@H]1[C@]32OO4 [Artemisinin] | 3
11 | Cc1sc2c(c1C)C(c1ccc(Cl)cc1)=N[C@@H](CC(=O)OC(C)(C)C)c1nnc(C)n1-2 | ≤ 0.3
12 | CN1C[C@H](C(=O)N[C@]2(C)O[C@@]3(O)[C@@H]4CCCN4C(=O)[C@H](Cc4ccccc4)N3C2=O)C[C@@H]2c3cccc4[nH]cc(c34)C[C@H]21.CN1C[C@H](C(=O)N[C@]2(C)O[C@@]3(O)[C@@H]4CCCN4C(=O)[C@H](Cc4ccccc4)N3C2=O)C[C@@H]2c3cccc4[nH]cc(c34)C[C@H]21 [dihydroergotamine] | 9
13 | C[C@@]12C(=O)OC(=O)[C@]1(C)[C@H]1CC[C@@H]2O1 [Cantharidin] | 3
14 | COc1cc2c(c(OC)c1OC)-c1ccc(OC)c(=O)cc1[C@@H](NC(C)=O)CC2 [colchicine] | ≤ 0.3
15 | CC(C)(O)[C@H]1O[C@H]2CC[C@@]3(C)[C@@](O)(CC[C@H]4Cc5c([nH]c6ccccc56)[C@@]43C)C2=CC1=O [paxilline] | 9
16 | N#CC(C#N)=NNc1cccc(Cl)c1 | 9
17 | CCN1CCN(C(=O)Cc2ccc(Nc3ncc(F)c(Nc4ccc(C(=O)Nc5ccccc5Cl)cc4)n3)cc2)CC1 | 1
18 | O=C(NCCN1CCC2(CC1)C(=O)NCN2c1cccc(F)c1)c1ccc(F)c(F)c1 [ML 298 hydrochloride] | 9
19 | CC(C)(N)Cc1ccccc1 [phentermine] | 9
20 | CCn1cnc2c(Nc3cccc(Cl)c3)nc(N[C@H]3CCCC[C@H]3N)nc21 | 1
21 | O=C(Nc1ccncc1)C(=O)c1cn(Cc2ccc(Cl)cc2)c2ccccc12 [Indibulin] | 1
22 | CC[C@@H](C(=O)[C@@H](C)[C@@H](O)[C@H](C)[C@@H]1O[C@@H]([C@@H](CC)C(=O)O)CC[C@@H]1C)[C@H]1O[C@]2(C=C[C@@H](O)[C@]3(CC[C@@](C)([C@H]4CC[C@](O)(CC)[C@H](C)O4)O3)O2)[C@H](C)C[C@@H]1C [Salinomycin Sodium] | 1
23 | CN1C[C@H](C(=O)N[C@]2(C)O[C@@]3(O)[C@@H]4CCCN4C(=O)[C@H](Cc4ccccc4)N3C2=O)C=C2c3cccc4[nH]cc(c34)C[C@H]21 [ergotamine] | 9
24 | N#CC(C#N)=NNc1ccc(OC(F)(F)F)cc1 | 9
25 | COC1=CC(C)=C[C@@H](C)[C@@H](O)[C@@H](C)CC(C)=CC=C[C@H](OC)[C@@H]([C@@H](C)[C@@H](O)[C@H](C)[C@@]2(O)C[C@@H](O)[C@H](C)[C@@H](C(C)C)O2)OC1=O [Bafilomycin A1] | 3
26 | COc1cc([C@@H]2c3cc4c(cc3[C@H](O)[C@H]3COC(=O)[C@H]23)OCO4)cc(OC)c1OC [Podophyllotoxin] | ≤ 0.3
27 | CC[C@]12C=CCN3CC[C@]4(C(=C(C(=O)OC)C1)Nc1ccccc14)[C@@H]32 [Tabersonine dichlorhydrate] | 9

system: HepG2-CANX-COX4; assay: as above; conditions: treatment time: 24 h
Summary of the method: as §1

Row | SMILES | lowest phenotypically active concentration [µM]
28 | CC[C@H]1CN2CC[C@H]1C[C@@H]2[C@@H](O)c1ccnc2ccc(OC)cc12 [Hydroquinidine HCl] | 9
29 | COc1cc2c(c(OC)c1OC)-c1ccc(O)c(=O)cc1[C@@H](N)CC2 [Trimethylcolchicinic acid] | 9
30 | C[C@@]1(CO)[C@H](O)CC[C@@]2(C)[C@H]1CC[C@H]1C[C@@H]3C[C@@]12CC[C@]3(O)CO [Aphidicolin] | ≤ 0.3
31 | COC(=O)[C@@]1(O)C[C@H]2O[C@]1(C)n1c3ccccc3c3c4c(c5c6ccccc6n2c5c31)C(=O)NC4 | ≤ 0.3
32 | COc1ccc(N(C(=O)Oc2c(C)cccc2C)c2ccnc(Nc3ccc(N4CCN(C)CC4)cc3)n2)c(OC)c1 | 1
33 | CC[C@@H]1C=CC=CC[C@H](C)[C@@H](O)[C@](C)(O)C(=O)[C@H](C)[C@@H](O)[C@H](C)C(=O)[C@H](C)[C@@H](O)[C@H](C)C=CC(=O)O[C@H]2[C@@H](C)[C@@H](CC1)O[C@@]1(CC[C@@H](C)[C@@H](C[C@H](C)O)O1)[C@@H]2C [Oligomycin A] | ≤ 0.3
34 | CC(C)[C@@]1(NC(=O)[C@@H]2C[C@@H]3c4cccc5[nH]cc(c45)C[C@H]3N(C)C2)O[C@@]2(O)[C@@H]3CCCN3C(=O)[C@H](Cc3ccccc3)N2C1=O [Dihydroergocristine mesylate] | 9
35 | C[C@]12CC[C@H]3[C@@H](CC[C@]4(O)C[C@@H](O)CC[C@]34C=O)[C@@]1(O)CC[C@@H]2C1=CC(=O)OC1 [Strophanthidin] | 1
36 | CN1CCC2=C[C@H](O)[C@H]3OC(=O)c4cc5c(cc4[C@H]3[C@@H]21)OCO5 [Hippeastrine hydrobromide] | 9
37 | C=C1[C@@H](O)C2C=CC[C@H](C)C(=O)[C@](C)(O)C=C[C@@H](OC(C)=O)[C@]23C(=O)N[C@H](Cc2ccccc2)[C@@H]3[C@@H]1C (some centres not stated) [Cytochalasin D] | ≤ 0.3
38 | COc1ccc(C[C@H]2NC[C@H](O)[C@H]2OC(C)=O)cc1 [Anisomycin] | ≤ 0.3
39 | Cc1sc2c(c1C)C(c1ccc(Cl)cc1)=N[C@@H](CC(=O)OC(C)(C)C)c1nnc(C)n1-2 | ≤ 0.3
40 | C[C@@]12C(=O)OC(=O)[C@]1(C)[C@H]1CC[C@@H]2O1 [Cantharidin] | 9
41 | COc1cc2c(c(OC)c1OC)-c1ccc(OC)c(=O)cc1[C@@H](NC(C)=O)CC2 [colchicine] | ≤ 0.3
42 | N#CC(C#N)=NNc1cccc(Cl)c1 | 9
43 | CCN1CCN(C(=O)Cc2ccc(Nc3ncc(F)c(Nc4ccc(C(=O)Nc5ccccc5Cl)cc4)n3)cc2)CC1 | 1
44 | CCn1cnc2c(Nc3cccc(Cl)c3)nc(N[C@H]3CCCC[C@H]3N)nc21 | 1
45 | O=C(Nc1ccncc1)C(=O)c1cn(Cc2ccc(Cl)cc2)c2ccccc12 [Indibulin] | ≤ 0.3
46 | CC[C@@H](C(=O)[C@@H](C)[C@@H](O)[C@H](C)[C@@H]1O[C@@H]([C@@H](CC)C(=O)O)CC[C@@H]1C)[C@H]1O[C@]2(C=C[C@@H](O)[C@]3(CC[C@@](C)([C@H]4CC[C@](O)(CC)[C@H](C)O4)O3)O2)[C@H](C)C[C@@H]1C [Salinomycin Sodium] | 1
47 | CN1C[C@H](C(=O)N[C@]2(C)O[C@@]3(O)[C@@H]4CCCN4C(=O)[C@H](Cc4ccccc4)N3C2=O)C=C2c3cccc4[nH]cc(c34)C[C@H]21 [ergotamine] | 3
48 | C[C@H](CCC(=O)O)C[C@H](C)C[C@H](C)C(=O)/C=C(\O)[C@H](C)C[C@H](C)C/C=C/[C@@H](C)[C@@H](O)[C@@H](C)[C@@H](O)C[C@@H]1CC[C@@](C)([C@H]2CC[C@@](C)([C@@H](C)O)O2)O1 [Ionomycin free acid] | 9
49 | N#CC(C#N)=NNc1ccc(OC(F)(F)F)cc1 | 9
50 | COC1=CC(C)=C[C@@H](C)[C@@H](O)[C@@H](C)CC(C)=CC=C[C@H](OC)[C@@H]([C@@H](C)[C@@H](O)[C@H](C)[C@@]2(O)C[C@@H](O)[C@H](C)[C@@H](C(C)C)O2)OC1=O [Bafilomycin A1] | 3
51 | COc1cc([C@@H]2c3cc4c(cc3[C@H](O)[C@H]3COC(=O)[C@H]23)OCO4)cc(OC)c1OC [Podophyllotoxin] | ≤ 0.3
52 | CC[C@]12C=CCN3CC[C@]4(C(=C(C(=O)OC)C1)Nc1ccccc14)[C@@H]32 [Tabersonine dichlorhydrate] | 9
